HTT cytoprotect – protects HTT-Q103 PC12 cells, measured by ATP | PC12 HTT-Q103 induced, cytoprotection, ATP luminescence, 40 h | Potency, µM (series often up to 56.4 µM), inactives show cytoprotection (ATP increase), actives largely listed as activators | actives 0.14% (n = 230,000); also: potency is read from the fitted curve at half-maximal effect; % of control where 0% means no effect; nearly all actives have a fitted effect of over 45% in size
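Compounds added alongside 100 nM tebufenozide, which induces toxic Q103 huntingtin exon 1-GFP in stable PC12 cells; surviving cells quantified by luminescent ATP measurement. Medium: phenol red-free DMEM, 5% equine and 5% calf serum.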
GLA spleen mod – alpha-galactosidase A (human) modulation. human spleen homogenate, 4MU-alpha-Gal fluorescence, 40 min. Potency, µM (highest dose often 80 µM), without a hit: at the top dose activity change, negative = inhibition, usual class: inhibitors. actives 0.008% (n = 240,000). AID 2107;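 also: potency is read from the fitted curve at half-maximal effect; 0% = enzyme with vehicle and -100% = no enzyme basal signal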
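Spleen homogenate 1 ug + cpd (titration) + 4-MU-alpha-D-galactopyranoside 1 mM; 37C 40 min; 50 mM citrate/phosphate pH 5.0, 0.01% Tween-20; stop pH 10; fluorescence 365/440; AC50 via Hill.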
HTT aggregate – inhibitors of mutant huntingtin aggregate formation in PC12 cells; PC12 HttQ103-GFP aggregates, Acumen cytometry, 40 h; Potency, µM (top dose mostly 46.1 µM), for the others: top-dose activity change, negative = inhibition, usual class: inhibitors; actives 1.1% (n = 220,000); AID 1688; also: potency is read from the fitted curve at half-maximal effect; % is scaled to controls: 0 for no effect and ±100 for the full control effect; nearly all actives have a fitted effect of over 60% in size
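Aggregate formation scored by laser-scanning cytometer (488 excitation, 500–530 emission) in lysed PC12 cells expressing Q103-GFP after 100 nM tebufenozide induction; library tested in dose series, with ATPLite reagent added in the multiplex.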
GLA inh pH 4.5 – blocks human alpha-galactosidase A at pH 4.5; P06280; purified enzyme, 4-MU-alpha-Gal fluorescence, pH 4.5; activity change, negative = inhibition, % at 105 µM; 230,000 tested, under 10 active; AID 1467;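 also: 0% = full activity with enzyme and -100% = basal without enzyme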
Target sequence (P06280 whole entry, looked up): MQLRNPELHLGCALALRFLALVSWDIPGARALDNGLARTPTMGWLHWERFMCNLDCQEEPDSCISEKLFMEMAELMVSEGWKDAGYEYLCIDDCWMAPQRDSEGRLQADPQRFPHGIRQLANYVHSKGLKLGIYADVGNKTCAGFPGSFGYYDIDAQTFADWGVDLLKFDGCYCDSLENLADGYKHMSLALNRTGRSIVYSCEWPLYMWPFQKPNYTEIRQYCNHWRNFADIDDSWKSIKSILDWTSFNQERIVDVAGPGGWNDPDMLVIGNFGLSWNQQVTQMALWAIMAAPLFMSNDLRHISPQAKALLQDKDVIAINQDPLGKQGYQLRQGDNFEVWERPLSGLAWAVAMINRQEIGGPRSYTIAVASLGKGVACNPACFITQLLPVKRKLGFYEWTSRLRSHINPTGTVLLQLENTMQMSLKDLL
An asterisk follows results filed as active; ? = inconclusive; . = not tested or not shown; [ ] = dose if it differs, or a comment. The list is not random: actives were taken first. Their share in the collection is about 1.2%. Calls follow the shape of the dose curve; as a rule, active = well fitted curve in the direction sought with a large enough effect; inconclusive = small, poorly fitted or top-dose-only effect, or another doubt; inactive = no such curve, though single readings can be large; an effect the other way counts as inactive or inconclusive.

SMILES	HTT cytoprotect	GLA spleen mod	HTT aggregate	GLA inh pH 4.5
COc1ccc(C(=O)C[n+]2cc(-c3ccc(OC)cc3)n3c2CCCC3)cc1	2.8%[10 µM]	-5.9%	10µM*	3.5
CCN(CC)CCNc1ncnc2c1[nH]c1ccc(OC)cc12	-23.0%	-2.2%	-7.5%	-5.2
O=C(/C(=C/c1ccc(Cl)cc1)c1nc2ccccc2[nH]1)c1ccccc1	-71.1%	6.8%	5.01µM*	-1.3
COc1ccc(-c2nc(N)c3ncn([C@H]4O[C@@H](CO)[C@@H](O)[C@@H]4O)c3n2)cc1	4.0%[10 µM]	.	.	.
O=S(=O)(c1ccc(N2CCN(c3ccc(F)cc3)CC2)cc1)N1CCCC1	-21.7%	-2.7%	9.7%	-1.4
O=C(Nc1ccc(S(=O)(=O)N2CCCCC2)cc1)c1ccccc1Cl	-4.4%	0.3%	-15.2%	-4.2
COc1ccc(C(=O)N/N=C/c2c(CO)cnc(C)c2O)cc1	-77.2%	29.7%	31.6µM*	-4.4
CC(NC(=O)Nc1nnc(C(F)(F)F)s1)(C(F)(F)F)C(F)(F)F	-59.3%	-22.5%	2.24µM*	1.7
COc1ccc(N(CC(=O)N/N=C(\C)CCc2ccccc2)S(=O)(=O)c2ccc(C)cc2)cc1	3.55µM*	-21.3%	10.9%[9.22 µM]	19.2
CCN(CC)c1nc(-c2ccccn2)nc(-c2ccccc2)c1C#N	-124.2%	4.9%	5.01µM*	-33.6
COc1ccc(C2=Nn3c(nnc3-c3ccc(OC)cc3OC)SC2)cc1	.	3.1%	.	.
CCOC(=O)N1CC=C2C(C#N)=C(N)C(C#N)(C#N)[C@H](c3ccsc3)[C@H]2C1	-25.2%	16.1%	0.562µM*	5.4
CCOCCn1c(N2CCN(c3ccccc3)CC2)nc2c1c(=O)n(C)c(=O)n2C	1.8%	2.5%	-11.8%	0.1
CCS(=O)(=O)c1nnnn1-c1ccccc1S(C)(=O)=O	12.6µM*	-0.7%	.	-5.1
CC[C@H](C)C(=O)O[C@@H]1CCC=C2C=C[C@H](C)[C@@H](CC[C@H]3C[C@@H](O)CC(=O)O3)[C@H]21	-25.0%[1.9 µM]	.	.	.
CC(=O)NC1C(O)O[C@H](C(=O)O)[C@@H](O)[C@@H]1O (some centres not stated)	.	-3.8%	.	.
O=C(O)/C=C/C(=O)NC1CCCCC1	-58.0%[10 µM]	19.4%	3.55µM*	-0.6
CCCCCCOc1ccc(C(=N)N(CCCC)CCCC)c2ccccc12	-98.7%	.	?	.
C(=N\Nc1nc(Nc2ccccc2)nc(Nc2ccccc2)n1)/c1ccncc1	.	5.8%	.	8.3
Cc1nnc(NC(=O)Nc2cccc(Cl)c2)s1	-1.1%[10 µM]	4.6%	?	-7.3
Cc1ccc(Cl)cc1N1CCN(C(=O)CSc2nnc3n2C(C)(C)Cc2ccccc2-3)CC1	?	0.4%	7.94µM*	-3.2
FC(F)(F)C(F)(F)C(F)(F)C(F)(F)C(F)(F)F	6.4%	.	12.0%	.
COc1ccc(C(=O)N/N=C/c2sc3ccccc3c2O)cc1	-80.1%[10 µM]	5.9%	11.2µM*	-12.2
CC(=O)c1c(C)n(-c2ccccc2)c2ccc(O)cc12	25.7%	0.9%	10µM*	-9.3
COc1ccc(CN(C)C(=O)CCl)cc1	?	1.2%	12.6µM*	-1.4
SMILES	HTT cytoprotect	GLA spleen mod	HTT aggregate	GLA inh pH 4.5
CCCC(=O)C1=C(O)C(C(=O)OC)C(C)(C)CC1=Nc1cccc2ccccc12 (configuration not stated)	3.2%[1.9 µM]	6.3%	11.2µM*	-13.5
CCOC(=O)c1sc(NC(=O)CSc2nc(C)cc(C)n2)c(C#N)c1C	-7.8%	-3.4%	-11.9%	2.2
COc1cccc(/C=N\NC(=O)C2C(=O)NCC2c2ccccc2)c1O (configuration not stated)	-48.1%	0.1%	11.2µM*	7.9
CNC1CCc2cc(OC)c(OC)c(OC)c2-c2ccc(OC)c(=O)cc21 (configuration not stated)	-317.3%	.	-26.9%	.
COc1ccc(CN(C(=O)Cc2c[nH]c3ccccc23)C(C(=O)NC2CCCCC2)c2ccc(C)o2)cc1 (configuration not stated)	-2.7%[10 µM]	-2.8%	?	-28.2
Cc1cc(N/N=C/c2ccc([N+](=O)[O-])o2)nc2ccccc12	12.2%	-0.5%	?	-10.9
O=C(Nc1ccccc1)Nc1ccc(S(=O)(=O)N2CCCCC2)cc1	11.0%[10 µM]	-1.2%	12.6µM*	-10.5
COc1ccccc1N=c1oc2cc(O)ccc2cc1C(N)=O	-44.4%	?	?	?
O=C(NCCCCN1CCN(c2cccc(Cl)c2Cl)CC1)c1ccc2c(c1)Cc1ccccc1-2	.	-1.0%	.	.
c1csc(CCNc2ncnc3sc4c(c23)CCC4)c1	-5.9%	4.8%	7.94µM*	-0.3
C=CCc1cccc(/C=N/NC(=O)C(C)Nc2cccc(C)c2)c1O (configuration not stated)	-128.0%	-0.1%	11.2µM*	-10.3
CN(C)CC/C=C1\c2ccccc2COc2ccc(CC(=O)O)cc21	-35.1%	.	18.5%	.
Oc1ccc(N=Nc2n[nH]c(-c3ccc(Cl)cc3)n2)cc1	-58.3%	-10.2%	17.8µM*	-2.2
CN(C)c1ccnc(NCc2ccccc2)c1C#N	-17.9%	3.6%	-13.7%	-5.9
Cc1ccc(OCCSCc2nnc(NC(=O)Nc3cccc(Cl)c3)s2)cc1	.	4.5%	8.91µM*	-8.5
NCCNc1cccc2ccccc12	18.2%	12.3%	8.0%	.
Cc1ccc(C(=O)OCC(=O)NCc2cccs2)c(C)c1	-26.9%	-0.1%	6.2%	11.3
Cn1c(=N)n(CC(=O)O)c2ccccc21	0.2%	-22.9%	5.62µM*	2.3
CC(C)(C(=O)O)c1ccc([C@@H](O)CCCN2CCC(C(O)(c3ccccc3)c3ccccc3)CC2)cc1	-4.4%[1.9 µM]	.	.	.
Cc1cc(Cl)nc(-n2nc(C)cc2C)n1	-1.4%[10 µM]	2.7%	?	-3.1
Nc1ccc(-c2nc3ccc([N+](=O)[O-])cc3[nH]2)cc1	-53.5%[10 µM]	-3.0%	4.1%	-4.5
COc1ccc(N(C(=O)CCl)C(C(=O)NCCc2ccccc2)c2cccs2)cc1Cl (configuration not stated)	-39.8%[10 µM]	4.8%	7.3%[9.22 µM]	-14.3
O=C(Oc1c(CN2CCOCC2)cc(Cl)c2cccnc12)c1cccs1	-96.7%[10 µM]	-3.3%	1.26µM*	1.4
CC(C)(C)CC(=O)Nc1nnc(C(F)(F)F)s1	21.2%[10 µM]	5.6%	-15.3%	3.0
C=CCn1c(-c2ccc(OC)cc2)nc2ccccc21	-28.3%[10 µM]	2.5%	11.2µM*	-3.7
Cc1ccc2[nH]c(=O)c(C(c3nnnn3C3CCCC3)N3CCCc4ccccc43)cc2c1 (configuration not stated)	9.0%[10 µM]	1.8%	35.5µM*	-18.2
COCc1ccc([C@@H]2C[C@H]3CN(Cc4ccccc4C)C(=O)[C@]34CCCN24)o1	-147.4%	-3.6%	4.47µM*	1.3
NS(=O)(=O)c1ccc(N=Nc2c(-c3ccccc3)[nH]n(-c3nc(-c4ccccc4)cs3)c2=O)cc1	21.7%[10 µM]	-5.7%	5.62µM*	-11.4
O=[N+]([O-])c1ccc(-c2nc3ccc([N+](=O)[O-])cc3[nH]2)cc1	-93.9%	-10.9%	17.8µM*	-12.3
Cc1nc([N+](=O)[O-])c(Br)n1Cc1ccc(Cl)c(Cl)c1	6.9%[10 µM]	-4.3%	8.91µM*	1.8

Screening data deposited in PubChem by National Center for Advancing Translational Sciences (NCATS).
